Experimental findings from PubChem BioAssay are described below.

A number with no mark means an inactive call. Active and inactive are the calls of the source.

The assay can be described thus: S. pombe growth modifiers, basal conditions – strain 972, OD600, 24 h, no modulator, primary screen (AID 1090).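 Further: basal condition with compound alone and no growth modifier present; test concentration not given here.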 The conditions noted are these: S. pombe 972 growth, higher = more signal, called active from +8 up or from −8 down.
For the molecule `CCCNC(=O)[C@@]1(Sc2ccc(C)cc2)CC(=O)N(Cc2ccccc2Cl)[C@@H]1c1ccc(CO)cc1`, the z-score is -3.1.
The value for `C[C@H]1COC(=O)[C@H](Cc2ccccc2)NC(=O)[C@@H](C)COC(=O)[C@H](Cc2ccccc2)NC1=O` was -1.27.
On to `CC(C)N1CC=CC23O[C@@H]4/C=C\CCCOC(=O)C4[C@H]2C(=O)N(CCO)[C@@H]3C1=O` (stereo partly specified), for which the z-score was -3.04.
For `COC(=O)[C@@]1(Cc2ccc(OC)cc2)[C@H]2c3cc(C(=O)N(C)C)n(CCc4ccc(OC)c(Br)c4)c3C[C@H]2CN1C(=O)c1ccccc1` the value was 0.236; for `COCCOC(=O)N1C(=O)[C@@]2(c3cc(C#CCCO)ccc31)[C@H](c1ccc(O)cc1)N1[C@H](c3ccccc3)[C@H](c3ccccc3)OC(=O)[C@H]1[C@@H]2C(=O)Nc1nc2ccccc2s1`, -0.239; for `C=CC[C@]1(C(=O)N2CCCCC2)N=C(c2ccc(OCCCO)cc2)O[C@H]1c1ccccc1N=[N+]=[N-]`, -1.18.
Consider `CCCC=C(CCC)[C@@H](NS(=O)(=O)c1cccc(C(F)(F)F)c1)c1ccc(C(=O)OC)cc1`, for which the z-score was 0.441.
In the case of `COc1ccc([Si](C)(C)[C@@H]2[C@@H](CC(=O)N(CCO)Cc3ccccc3)O[C@]3(C(=O)N(Cc4cccc(N5CCC5=O)c4)c4ccccc43)[C@H]2C)cc1`, the z-score is 0.463.
For `COc1cc([C@@H]2N[C@H](C(=O)O)Cc3c2[nH]c2ccccc32)cc(OC)c1OC` the value was -0.581.
The value for `COCC(=C=CC[C@H](O)c1ccc(OCCO)cc1)C[C@H](O)c1ccccn1` was -1.05; that for `COCCOC(=O)N1C(=O)[C@@]2(c3cc(C#CC4(O)CCCCCC4)ccc31)[C@H](C(=O)N1CCCCCCC1)[C@H]1C(=O)O[C@H](c3ccccc3)[C@H](c3ccccc3)N1[C@@H]2c1ccc(O)cc1` was -1.1; that for `C=CCC(OC(C)=O)[C@@H]1[C@@H](N(Cc2cc3ccccc3o2)C(=O)c2ccc(C)cc2)c2cc(OCCCO)ccc2N1C(=O)c1ccc2ccccc2n1` (stereo partly specified) was -0.518.
Turning to `C=C(COC)C(=O)CC[C@H](OC(=O)c1ccccc1-c1ccccc1C(=O)O)c1cccc(OCCO)c1`, the z-score was -20.5 (active).
With `CC(C)[Si](OCC[C@H]1O[C@]2(C(=O)N(Cc3ccccc3)c3ccccc32)[C@@H](C)[C@@H]1[Si](C)(C)O)(C(C)C)C(C)C`, the z-score is -0.259.
For the molecule `CO[C@H]1COC(=O)CC=C[C@H](C)[C@@H](OC)COC(=O)CC=C[C@@H]1C`, the z-score was -1.5.
For `COCCOC(=O)N1C(=O)[C@@]2(c3cc(C#CC4=CCCCC4)ccc31)[C@H](C(=O)NC[C@H](O)c1ccccc1)[C@H]1C(=O)O[C@H](c3ccccc3)[C@H](c3ccccc3)N1[C@@H]2c1ccccc1OCCO` the value was 1.79.
For `COc1cc2c(cc1OC)CN(C(=O)[C@H]1[C@@H]3C(=O)O[C@@H](c4ccccc4)[C@@H](c4ccccc4)N3[C@@H](c3ccc(O)cc3)[C@]13C(=O)Nc1ccc(C#CC4(O)CCCCCC4)cc13)CC2` the value was 0.0581; for `CN(C)C(=O)[C@@]1(Cc2ccccc2N=[N+]=[N-])N=C(c2ccc(OCCCO)cc2)O[C@H]1c1ccccc1CN=[N+]=[N-]`, -1.62; for `CO[C@H]1COC(=O)[C@@H](C)COC(=O)[C@H](Cc2ccccc2)NC(=O)CC=C[C@H]1C`, -1.25.
As for `CC(=O)NCCCC[C@@H]1NC(=O)[C@H]2C[C@@H](C(=O)NCCCCCCN(C)C)[C@@H](c3cccc(OCCO)c3)N2C1=O`, the z-score was -0.36.
The value for `C=CCC(OC(C)=O)[C@@H]1[C@@H](N(Cc2ccc(-c3ccccc3)cc2)C(=O)c2ccc(-c3ccccc3)cc2)c2cc(OCCCO)ccc2N1C(=O)Cc1ccc(OC)cc1` (stereo partly specified) was 0.202.
The value for `COCCCNC(=O)[C@@H]1c2ccccc2C(=O)N(CC23CC4CC(CC(C4)C2)C3)[C@H]1c1ccc(CO)cc1` was -1.02.
For `C=CCN1C(=O)[C@]2(O[C@H](CCn3cc(CCO)nn3)[C@@H]([Si](C)(C)c3ccc(OC)cc3)[C@@H]2C)c2cc(NC(=O)c3ccc(OC)cc3)ccc21` the value was -1.22; for `C=C(CCCC)/C(=C/C[C@@H](OC(=O)c1ccncc1)c1ccc(CO)o1)c1cnc2ccccc2c1`, -2.43.
With `COC(=O)Cn1c(C(=O)N2CCCC2)cc2c1C[C@H]1CN(C(=O)c3ccccc3)[C@@](Cc3ccc(OC)cc3)(C(=O)OC)[C@@H]21`, the z-score was 1.39.
With `C=C(CCCC)C(=O)CC[C@@H](OC(C)=O)c1ccccc1OCCO`, the z-score is -18.7 (active).
For `CCOC(=O)C[C@H]1[C@H](OC(=O)c2cc3ccccc3oc2=O)[C@@H](NC(=O)C2CCCCC2)c2cc(OCCCO)ccc2N1C(=O)c1ccc2ccccc2n1`, the z-score was 0.802.
Take `COC(=O)C(CC#Cc1ccc2c(c1)[C@]1(C(=O)N2)[C@H](C(=O)N2CCCCCCC2)[C@H]2C(=O)O[C@H](c3ccccc3)[C@H](c3ccccc3)N2[C@@H]1c1ccc(O)cc1)C(=O)OC`: the z-score was 0.0597.
With `C=C[C@H](OC)[C@@H](OC(=O)Nc1ccc(SC)cc1)c1ccc(O)c(F)c1`, the z-score is -1.68.
The value for `O=C1O[C@@H](c2ccccc2)[C@@H](c2ccccc2)N2[C@@H](c3ccc(OCCO)cc3)[C@]3(C(=O)Nc4ccc(C#CCCO)cc43)[C@@H](C(=O)N3CCN(c4ncccn4)CC3)[C@H]12` was 1.04; that for `C=CCC(OC(C)=O)[C@@H]1[C@@H](N(Cc2cccc3ccccc23)C(=O)Cc2ccc(F)cc2)c2cc(OCCCO)ccc2N1C(=O)Cc1ccc2ccccc2c1` (stereo partly specified) was 1.1; that for `O=C1O[C@@H](c2ccccc2)[C@@H](c2ccccc2)N2[C@@H](c3ccc(O)cc3)[C@]3(C(=O)Nc4ccc(C#CC5(O)CCCCCC5)cc43)[C@@H](C(=O)Nc3nc4ccccc4s3)[C@H]12` was -0.399.
The value for `C#CCCCON=C1C[C@@H](O)[C@@H](O)[C@@H]2[C@@H]3C(=O)N(Cc4ccc5c(c4)OCO5)C(=O)[C@@H]3CC[C@@H]12` was 0.783.
On to `O=C1O[C@H](c2ccccc2)[C@H](c2ccccc2)N2[C@H]1[C@@H](C(=O)NC[C@H](O)c1ccccc1)[C@]1(C(=O)Nc3ccc(C#CC4(O)CCCCCC4)cc31)[C@H]2c1ccc(OCCO)cc1`, for which the z-score is -0.538.
For `CCOC(=O)C1=C[C@@H](c2ccccc2)N(S(=O)(=O)c2ccc(C)cc2)[C@H]1c1ccc(F)cc1` the value was 2.18; for `O=[N+]([O-])c1ccc(C[n+]2ccc3ccc(O)cc3c2)o1`, -7.09.
